# In PubChem BioAssay (NCATS):
# Values joined by “and” are separate entries in the source; they are usually repeats but may differ in a detail not shown here. Equal entries are not always repeated. Records with an inconclusive call do not appear. Active and inactive are the calls of the source. Unless noted, the call rests on the fitted dose curve; in most records, active means well fitted curve in the direction sought with a large enough effect; inconclusive means small, poorly fitted or top-dose-only effect, or another doubt; inactive means no such curve, though single readings can be large; an effect the other way counts as inactive or inconclusive.
# Experiments:
# [1] = qHTS Assay for Lipid Storage Modulators (AID 1519; calls by dose curve; on activity change, negative = inhibition: on the % scale 0 is the no-effect control and ±100 the full control effect); details: Drosophila S3 cells, BODIPY lipid droplet/cell ratio, laser cytometry, cells loaded with oleic acid
# Method in brief: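 Cells seeded at 5,000 per well were treated with compounds over a concentration series and loaded with oleic acid (400 uM, as added). Lipid droplet fluorescence (488 nm excitation, 500-530 nm channel) was read by laser-scanning cytometry and normalized to 20 uM Triacsin C.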
# [2] = target: Alpha-galactosidase A (Homo sapiens) (UniProt P06280); experiment: Counterscreen for Glucocerebrosidase Inhibitors: qHTS Assay for Human alpha-Galactosidase at pH 4.5 (AID 992); further: 0% is about no effect
# Method in brief: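 Quantitative HTS: compounds tested from 0.7 nM up to 77 uM against 2 nM enzyme with 80 uM 4-MU alpha-D-galactopyranoside. The 20 min room-temperature reaction is stopped with 1M NaOH/1M glycine, pH 10.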
# [3] = target: alpha-glucosidase (Oryza sativa, rice) (UniProt Q653V4); experiment: Counterscreen for Glucocerebrosidase Inhibitors: qHTS Assay for Rice alpha-Glucosidase at pH 5.0 (AID 997);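 further: 0% = full activity with enzyme and -100% = basal without enzyme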
# Method in brief: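 Rice alpha-glucosidase (4 nM final) with 400 uM 4-methylumbelliferyl-alpha-D-glucopyranoside in citrate buffer pH 5.0, 20 min at room temperature, stopped at pH 10; fluorescence 365/440 nm, compounds 0.7 nM–77 uM, AC50 from Hill fits.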
# [4] = target: DNA repair nuclease/redox regulator APEX1 (Homo sapiens) (UniProt P27695); experiment: qHTS Validation Assay for Inhibitors of the Human Apurinic/apyrimidinic Endonuclease 1 (APE1) (AID 1705;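 further: TAMRA fluorescence gain over two minutes as APE1 cuts a quenched THF abasic duplex; on the % scale 0 is the no-effect control and ±100 the full control effect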)
# Method in brief: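 qHTS, 1536-well. APE1 + cpd 15 min RT → 50 nM TAMRA/BHQ-2 THF-abasic dsDNA substrate → kinetic fluorescence, 3 reads/60 s; delta(read3−read1) = reaction progress. No-enzyme buffer = negative control.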
# [5] = Counterscreen for APE1 Inhibitors: Fluorescent Dye Displacement Validation Assay (AID 1707);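 further: plate controls were ThO with dsDNA and no compound for no effect and ThO without dsDNA for full effect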
# Method in brief: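 Compounds are scored by their ability to displace Thiazole Orange (250 nM) from a 50 nM TAMRA-tagged duplex bearing a tetrahydrofuran abasic site. Buffer is 50 mM Tris-HCl pH7.5, 50mM NaCl, 2 mM MgCl2, 0.01% Tween-20.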
# [6] = qHTS for differential inhibitors of proliferation of Plasmodium falciparum line 7G8 (AID 1815);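 further: parasite growth measured after three days of incubation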; further: potency means the concentration at half of the fitted maximal effect;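 on activity change, negative = inhibition: plate controls were vehicle wells for no effect and reference inhibitor wells for full effect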
# [7] = qHTS for differential inhibitors of proliferation of Plasmodium falciparum line GB4 (AID 1816); details: Potency: Plasmodium falciparum GB4 proliferation inhibition;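 further: parasite growth measured after 72 h incubation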; further: potency means the concentration at half of the fitted maximal effect;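 on activity change, negative = inhibition: 0% = vehicle DMSO and -100% = reference inhibitor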
# [8] = qHTS for differential inhibitors of proliferation of Plasmodium falciparum line 3D7 (AID 1876); further: potency means the concentration at half of the fitted maximal effect
# [9] = Cell Viability - LYMP1-002 - Assay at 24 hr (AID 993); further: potency means the concentration at half of the fitted maximal effect
# Method in brief: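 qHTS, LYMP1-002 lymphoblastoid, 24 h cpd, 37 C, CellTiter-Glo ATP luminescence; AC50 via Hill eq.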
# [10] = Cell Viability - LYMP2-008 (AID 980); further: nearly all actives have a fitted effect of over 60% in size; further: potency means the concentration at half of the fitted maximal effect
# Method in brief: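 Acute cytotoxicity is scored as concentration-dependent loss of cellular ATP in a human lymphoblastoid line after 24 hr treatment at 37 C. ATP is quantified by luciferase luminescence.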
# [11] = Cell Viability - LYMP2-010 (AID 981);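 further: cells exposed to compound for 24 hours at 37 °C; nearly all actives have a fitted effect of over 55% in size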; further: potency means the concentration at half of the fitted maximal effect
# Method in brief: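 Acute toxicity is scored as a concentration-dependent loss of cellular ATP in human lymphoblastoid cells after 24 hr compound exposure in complete medium. Tetraoctylammonium bromide is the positive control.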
# [12] = Cell Viability - LYMP2-012 (AID 982);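 further: cellular ATP by luciferase luminescence where a drop means cytotoxicity; cells exposed to compound for one day before reading; 0% = DMSO only and full loss = 92 µM tetraoctylammonium bromide; nearly all actives have a fitted effect of over 55% in size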
# [13] = Cell Viability - LYMP2-014 (AID 983);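 further: cells exposed to compound for 24 h at 37 °C; plate controls were DMSO only for no effect and 92 µM tetraoctylammonium bromide for full effect; nearly all actives have a fitted effect of over 50% in size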
# Method in brief: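 Decrease in intracellular ATP after 24 hr treatment at 37 C, measured by luciferase luminescence, indicated cytotoxicity. Concentration-response data were fitted with the standard Hill equation to give AC50.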
# [14] = Cell Viability - LYMP2-016 (AID 984);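 further: cells exposed to compound for 24 hours at 37 °C; nearly all actives have a fitted effect of over 55% in size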; further: potency means the concentration at half of the fitted maximal effect
# Method in brief: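 Cells were seeded at 2500 per well and rested 5 hr before a 24 hr compound exposure at 37 C. Viability was then gauged as cellular ATP by luciferase luminescence, with AC50 values fitted to the Hill equation.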
# [15] = Cell Viability - LYMP2-020 (AID 986);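 further: cells exposed to compound for 24 h at 37 °C; nearly all actives have a fitted effect of over 55% in size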; further: potency means the concentration at half of the fitted maximal effect
# Method in brief: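 Acute cytotoxicity in a human lymphoblastoid line is scored as a concentration-dependent fall in cellular ATP after 24 hr at 37 C in complete medium. The positive control is tetraoctylammonium bromide, and potency is given as Hill-fit AC50.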
# [16] = Cell Viability - LYMP2-022 (AID 987); further: nearly all actives have a fitted effect of over 55% in size; further: potency means the concentration at half of the fitted maximal effect
# Method in brief: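 Acute toxicity in a human lymphoblastoid line is scored as decreased intracellular ATP after 24 hr compound treatment at 37 C. ATP is measured by CellTiter-Glo luminescence; curves are fitted with the Hill equation to give AC50.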
# [17] = Cell Viability - LYMP2-024 (AID 988);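 further: plate controls were DMSO only for no effect and 92 µM tetraoctylammonium bromide for full effect; nearly all actives have a fitted effect of over 60% in size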
# Method in brief: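 Acute toxicity is measured as concentration-dependent loss of intracellular ATP in a human lymphoblastoid line treated 24 hours at 37 C. Luciferase luminescence quantifies ATP; AC50 values come from standard Hill-equation modelling.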
# [18] = Cell Viability - LYMP2-026 (AID 989);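 further: cells exposed to compound for 24 h at 37 °C; nearly all actives have a fitted effect of over 50% in size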; further: potency means the concentration at half of the fitted maximal effect
# Method in brief: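 Concentration-dependent loss of intracellular ATP in human lymphoblastoid cells after 24 hr at 37 C, quantified by luciferase luminescence. AC50 derived from standard Hill equation.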
# [19] = Cell Viability - LYMP1-002 - Assay at 40 hr (AID 994); further: nearly all actives have a fitted effect of over 60% in size; further: potency means the concentration at half of the fitted maximal effect
# Method in brief: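 Viability in the human lymphoblastoid line was measured as intracellular ATP via CellTiter-Glo after 40 hr compound exposure. Tetraoctylammonium bromide served as positive control.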
# [20] = measured here: cell count channel max response
# [21] = measured here: lipid channel max response
# DNA repair nuclease/redox regulator APEX1 (Homo sapiens), sequence (P27695 whole entry, looked up): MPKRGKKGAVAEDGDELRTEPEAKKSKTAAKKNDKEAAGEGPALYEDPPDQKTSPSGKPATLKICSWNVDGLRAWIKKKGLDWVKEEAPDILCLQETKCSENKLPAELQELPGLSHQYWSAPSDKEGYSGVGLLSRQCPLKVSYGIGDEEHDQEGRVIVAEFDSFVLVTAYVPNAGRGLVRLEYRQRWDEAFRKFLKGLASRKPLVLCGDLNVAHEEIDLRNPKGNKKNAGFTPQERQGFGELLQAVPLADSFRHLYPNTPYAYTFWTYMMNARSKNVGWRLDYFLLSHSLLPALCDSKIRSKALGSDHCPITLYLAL
# Alpha-galactosidase A (Homo sapiens), sequence (P06280 whole entry, looked up): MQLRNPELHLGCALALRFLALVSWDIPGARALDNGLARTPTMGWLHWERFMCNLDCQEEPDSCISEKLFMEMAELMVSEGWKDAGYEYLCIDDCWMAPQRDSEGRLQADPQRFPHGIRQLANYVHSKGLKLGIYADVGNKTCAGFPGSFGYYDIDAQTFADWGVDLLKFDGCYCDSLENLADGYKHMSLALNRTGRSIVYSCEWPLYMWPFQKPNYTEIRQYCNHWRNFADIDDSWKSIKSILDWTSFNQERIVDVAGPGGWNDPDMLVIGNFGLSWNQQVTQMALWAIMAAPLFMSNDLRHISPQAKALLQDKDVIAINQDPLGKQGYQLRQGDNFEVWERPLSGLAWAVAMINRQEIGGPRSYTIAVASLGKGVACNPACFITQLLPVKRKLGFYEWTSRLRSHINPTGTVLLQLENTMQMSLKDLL
structure (smiles),measurement,setting,value
CC(COc1ccccc1)NC(C)C(O)c1ccc(O)cc1 (stereo unspecified),"activity change, negative = inhibition",[1]; at 57.5 µM (top of the series),4.19% (inactive)
same,max response,[1]; [20],1.34%
same,max response,[1]; [21],8.74%
CNCCCC1c2ccccc2C=Cc2ccccc21,outcome,[2],inactive
same,outcome,[3],inactive
same,"activity change, negative = inhibition",[1]; at 25.7 µM (top of the series),-5.19% (inactive)
same,"activity change, negative = inhibition",[1]; at 57.5 µM (top of the series),0.497% (inactive)
same,max response,[1]; [20],-11.5% and -13.6%
same,max response,[1]; [21],-15.9%
same,Potency,[4],inactive
same,Potency,[5],inactive
same,Potency,[6],5.62 µM (active)
same,Potency,[7],10 µM (active)
same,Potency,[8],10 µM (active)
CN(C)CCN(Cc1ccccc1)c1ccccn1,"activity change, negative = inhibition",[1]; at 57.5 µM (top of the series),1.48% (inactive)
same,max response,[1]; [20],12.3%
same,max response,[1]; [21],16.2%
CN(C)CCCN1c2ccccc2CCc2ccccc21,outcome,[2],inactive
same,outcome,[3],inactive
same,"activity change, negative = inhibition",[1]; at 25.7 µM (top of the series),-3.67% (inactive)
same,"activity change, negative = inhibition",[1]; at 57.5 µM (top of the series),-1.66% (inactive) and 1.56% (inactive)
same,max response,[1]; [20],-3.16% and 7.78% and 14.5%
same,max response,[1]; [21],-7.45% and 10.3% and 14.3%
same,Potency,[4],inactive
same,Potency,[5],inactive
c1ccc(CN(CC2=NCCN2)c2ccccc2)cc1,"activity change, negative = inhibition",[1]; at 25.7 µM (top of the series),-2.49% (inactive)
same,"activity change, negative = inhibition",[1]; at 57.5 µM (top of the series),-1.31% (inactive)
same,max response,[1]; [20],2.23% and 6.19%
same,max response,[1]; [21],-3.05% and 6.55%
Cn1cc[nH]c1=S,"activity change, negative = inhibition",[1]; at 25.7 µM (top of the series),-0.635% (inactive)
same,"activity change, negative = inhibition",[1]; at 57.5 µM (top of the series),4.03% (inactive)
same,max response,[1]; [20],-10.4% and 8.98%
same,max response,[1]; [21],-9.93% and 13%
CC1=C(/C=C/C(C)=C/C=C/C(C)=C/C(=O)O)C(C)(C)CCC1,"activity change, negative = inhibition",[1]; at 57.5 µM (top of the series),0.149% (inactive)
same,max response,[1]; [20],-9.37%
same,max response,[1]; [21],-7.9%
same,Potency,[4],inactive
same,Potency,[5],inactive
same,Potency,[6],14.1 µM (active)
same,Potency,[8],inactive
CCCCN(CCCC)CCCOC(=O)c1ccc(N)cc1,"activity change, negative = inhibition",[1]; at 25.7 µM (top of the series),-3.3% (inactive)
same,"activity change, negative = inhibition",[1]; at 57.5 µM (top of the series),6.89% (inactive)
same,max response,[1]; [20],-6.51% and -0.907%
same,max response,[1]; [21],-7.52% and 11.8%
O=C(CCCN1CCN(c2ccccn2)CC1)c1ccc(F)cc1,"activity change, negative = inhibition",[1]; at 25.7 µM (top of the series),0.351% (inactive)
same,"activity change, negative = inhibition",[1]; at 57.5 µM (top of the series),15.3% (inactive)
same,max response,[1]; [20],-7.79% and 5.38%
same,max response,[1]; [21],-10.2% and 27.2%
CCCCCCCCCCCCCCCCCCOCC(O)CO (stereo unspecified),"activity change, negative = inhibition",[1]; at 57.5 µM (top of the series),4.1% (inactive)
same,max response,[1]; [20],15.6%
same,max response,[1]; [21],19.9%
OC[C@H]1O[C@@H](O[C@@H]2[C@@H](CO)O[C@](O)(CO)[C@H]2O)[C@H](O)[C@@H](O)[C@H]1O,"activity change, negative = inhibition",[1]; at 57.5 µM (top of the series),-5.86% (inactive)
same,max response,[1]; [20],-20.2%
same,max response,[1]; [21],-24.3%
C[C@H]1O[C@@H](n2cc(F)c(=O)[nH]c2=O)[C@H](O)[C@@H]1O,"activity change, negative = inhibition",[1]; at 57.5 µM (top of the series),-0.32% (inactive)
same,max response,[1]; [20],40.7%
same,max response,[1]; [21],39.7%
same,Potency,[4],inactive
same,Potency,[5],inactive
same,Potency,[6],inactive
same,Potency,[7],inactive
same,Potency,[8],inactive
Cc1cc2c(cc1S(N)(=O)=O)S(=O)(=O)CCC2,"activity change, negative = inhibition",[1]; at 25.7 µM (top of the series),-2.69% (inactive)
same,max response,[1]; [20],5.71%
same,max response,[1]; [21],1.67%
CN(C)CCC=C1c2ccccc2CCc2ccccc21,outcome,[2],inactive
same,Potency,[9],inactive
same,outcome,[3],inactive
same,"activity change, negative = inhibition",[1]; at 25.7 µM (top of the series),-5.26% (inactive)
same,"activity change, negative = inhibition",[1]; at 57.5 µM (top of the series),-0.124% (inactive) and 0.255% (inactive)
same,max response,[1]; [20],-13.5% and 9.92% and -13.3%
same,max response,[1]; [21],-18.6% and 12.5% and -14.8%
same,Potency,[4],inactive
same,Potency,[5],inactive
Cc1c(Cl)cccc1Nc1ccccc1C(=O)O,"activity change, negative = inhibition",[1]; at 25.7 µM (top of the series),-0.93% (inactive)
same,max response,[1]; [20],-6.86%
same,max response,[1]; [21],-11.8%
CC1(C)[C@@H]2CC[C@@]1(C)C(=O)C2,Potency,[10],inactive
same,Potency,[11],inactive
same,outcome,[12],inactive
same,outcome,[13],inactive
same,Potency,[14],inactive
same,Potency,[15],inactive
same,Potency,[16],inactive
same,outcome,[17],inactive
same,Potency,[18],inactive
same,Potency,[9],inactive
same,Potency,[19],inactive
same,"activity change, negative = inhibition",[1]; at 57.5 µM (top of the series),1.5% (inactive)
same,max response,[1]; [20],-8.09%
same,max response,[1]; [21],-6.29%
NCCNCCNCCN,Potency,[10],inactive
same,Potency,[11],inactive
same,outcome,[12],inactive
same,outcome,[13],inactive
same,Potency,[14],inactive
same,Potency,[15],inactive
same,Potency,[16],inactive
same,outcome,[17],inactive
same,Potency,[18],inactive
same,Potency,[9],inactive
same,Potency,[19],inactive
NC(=O)N/N=C/c1ccc([N+](=O)[O-])o1,Potency,[15],inactive
same,Potency,[18],inactive
same,Potency,[9],inactive
same,"activity change, negative = inhibition",[1]; at 57.5 µM (top of the series),-28.3% (inactive)
same,max response,[1]; [20],-6.33%
same,max response,[1]; [21],-28%
Cc1c(O)cccc1C(=O)N[C@@H](CSc1ccccc1)[C@H](O)CN1C[C@H]2CCCC[C@H]2C[C@H]1C(=O)NC(C)(C)C,Potency,[10],39.8 µM (active)
same,Potency,[11],50.1 µM (active)
same,Potency,[14],50.1 µM (active)
same,Potency,[15],50.1 µM (active)
same,Potency,[16],39.8 µM (active)
same,Potency,[18],50.1 µM (active)
same,Potency,[9],39.8 µM (active)
same,Potency,[19],31.6 µM (active)
